Test results from PubChem BioAssay.
A number with no mark means an inactive call. How the calls were made is not given here.

target: Pantothenate synthetase (Mycobacterium tuberculosis (strain ATCC 25618 / H37Rv)) (UniProt P9WIL5); assay: Coupled enzyme confirmation of inhibitors against recombinant Mtb PanC (AID 375); conditions: coupled enzyme assay; at 10 µM, hits give high values;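 further: 0% = full reaction with vehicle and 100% = no enzyme background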
Sequence (P9WIL5 whole entry, looked up): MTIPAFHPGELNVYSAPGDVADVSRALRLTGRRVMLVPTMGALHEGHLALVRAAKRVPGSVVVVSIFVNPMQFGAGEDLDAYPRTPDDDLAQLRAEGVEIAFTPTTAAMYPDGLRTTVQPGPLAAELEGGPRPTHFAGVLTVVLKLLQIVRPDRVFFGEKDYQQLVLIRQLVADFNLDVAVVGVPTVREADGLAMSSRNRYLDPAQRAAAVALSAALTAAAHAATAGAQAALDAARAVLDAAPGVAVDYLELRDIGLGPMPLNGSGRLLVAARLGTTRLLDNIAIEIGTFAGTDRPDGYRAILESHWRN

| Compound | inhibition [%] |
| --- | --- |
| CC(C)(C)NC(=O)COC(=O)c1snc(C(=O)NC2CCCCC2)c1N | 3 |
| CC[C@]1(O)C[C@@H]2CN(CCc3c([nH]c4ccccc34)[C@@](C(=O)OC)(c3cc4c(cc3OC)N(C)[C@H]3[C@@](O)(C(=O)OC)[C@H](OC(C)=O)[C@]5(CC)C=CCN6CC[C@]43[C@@H]65)C2)C1 | 0 |
| c1ccc2c(c1)nc(NC1CCCCC1)c1nncn12 | 0 |
| CN(C)/C=C1\N=C(c2ccc(Cl)cc2Cl)OC1=O | 0 |
| Cc1ccc(-n2ncc(C(=O)N3CCc4ccccc4C3)c2NC(=O)c2ccco2)cc1C | 0 |
| CSc1nsc(SCC(=O)N2CCc3ccccc32)n1 | 8 |
| CCOC(=O)c1ccc(NS(=O)(=O)c2ccc3c(c2)oc(=O)n3C)cc1 | 0 |
| CCOC(=O)C1CCCN(C(=O)c2sc3nc(-c4ccccc4)cn3c2C)C1 (stereo not given) | 0 |
| CCOc1ccccc1N1CCN(C(=O)c2ccncc2)CC1 | 0 |
| O=C(CN1CCCCCC1)OCCN=C1NS(=O)(=O)c2ccccc21 | 0 |
| Nc1nc(CN2CCN(Cc3ccc4c(c3)OCO4)CC2)nc(Nc2ccccc2)n1 | 0 |
| Oc1ccc2ccccc2c1CN1CCN(c2ccccc2F)CC1 | 1 |
| Cc1ccc(C)c(-c2nc3ccc(N)cc3[nH]2)c1 | 0 |
| CC(C)[N+](C)(CCOC(=O)C1c2ccccc2Oc2ccccc21)C(C)C | 0 |
| COC(=O)CSc1nc(C)c(C(C)=O)cc1C#N | 10 |
| CN1CCCN(C(c2ccccc2)c2ccc(Cl)cc2)CC1 (stereo not given) | 0 |
| CCCn1c(SCC(=O)NCc2ccco2)nc2c1c(=O)n(C)c(=O)n2C | 11 |
| Cc1cc(C(F)(F)F)c2c(C)nn(CCc3nn[nH]n3)c2n1 | 0 |
| COc1ccc2ccccc2c1CN1CCN(C)CC1 | 3 |
| CC(=O)O[C@H]1C(=O)[C@]2(C)[C@H]([C@H](OC(=O)c3ccccc3)[C@]3(O)C[C@H](OC(=O)[C@H](O)[C@@H](NC(=O)c4ccccc4)c4ccccc4)C(C)=C1C3(C)C)[C@]1(OC(C)=O)CO[C@@H]1C[C@@H]2O | 9 |

| Compound | inhibition [%] |
| --- | --- |
| O=C(Nn1cnnc1)C1Cc2ccccc2CN1S(=O)(=O)c1ccc(F)cc1 (stereo not given) | 0 |
| Cn1c(=O)cc(OCC(=O)NCCCN2CCN(Cc3ccccc3)CC2)c2ccccc21 | 0 |
| CCCCNS(=O)(=O)c1ccc(OC)c2ncccc12 | 3 |
| CC1CCCCC1NC(=O)C1CCN(C(=O)NC2CCCCC2)CC1 (stereo not given) | 0 |
| CN(C(=O)C(Cl)Cl)c1ccc(OC(=O)c2ccco2)cc1 | 7 |
| CCn1c(=O)cc(SCC(=O)NCCN2CCN(Cc3ccccc3)CC2)c2ccccc21 | 0 |
| COc1ccc(S(=O)(=O)N2CCCC2C(=O)Nc2ccc(O)cc2)cc1 (stereo not given) | 0 |
| CC(C)(C)c1ccc(OCC(=O)O)cc1 | 1 |
| O=C(Cn1nc(Cc2cccnc2)c2ccccc2c1=O)NCC1CCCO1 (stereo not given) | 0 |
| Cc1cc(C)c2c(N)c(C(=O)c3ccccc3)oc2n1 | 0 |
| CCCN(CC1CC1)C(=O)Nc1ccccc1C | 1 |
| O=c1cc(CSc2ccccn2)c2ccccc2[nH]1 | 3 |
| COc1ccc(C2(C(=O)Nc3cc(C)on3)CCOCC2)cc1 | 2 |
| O=C(c1ccc(-c2ccccc2)cc1)N1CCC(C(=O)N2CCCC2)CC1 | 0 |
| Cc1ccc(NC(=O)CSC2=C(C#N)C(c3ccc4c(c3)OCO4)CC(=O)N2)cc1C (stereo not given) | 0 |
| Cc1cc(OC(=O)N2CCOCC2)cc(C)c1Cl | 0 |
| Cc1c(O)c(CN2CCCC(C)C2)cc2c3c(c(=O)oc12)CCC3 (stereo not given) | 9 |
| COC(=O)c1ccc(NC2(C#N)C(=O)Nc3ccccc32)cc1 (stereo not given) | 0 |
| CCN(CC)S(=O)(=O)c1cccc(-c2nnc(SCCOc3ccccc3C)o2)c1 | 1 |
| O=P(CCNCc1ccco1)(c1ccccc1)c1ccccc1 | 0 |
